# Laboratory results reported in PubChem BioAssay.
# Active and inactive are the calls of the source.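 How the source made its calls, unless noted: active means compound that reduces growth-factor-driven endothelial tube area in a mixed cell culture, no cutoff stated; inactive means the rest.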
# Test: growth inhibition of GSK3B-pretreated HCT116 cells – cell-based, CellTiter-Glo, 0.2 to 20 µM (AID 1117336;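 active means compounds lowering colon cancer cell viability after pretreatment blocking the GSK3B kinase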)
# Conditions: HCT116 viability after GSK3B inhibitor, at 20 µM, active compounds read high
row,Structure (SMILES),viability decrease
1,CC(C)(C)c1cc(O)ccc1O,11.8% (inactive)
2,CCN(CC)C(=O)N[C@@H]1C=C2c3cccc4[nH]cc(c34)C[C@@H]2N(C)C1,8.2% (inactive)
3,COc1cccc(C(=O)CCN[C@@H](C)[C@H](O)c2ccccc2)c1,-1.3% (inactive)
4,CC1(C)S[C@@H]2[C@H](N)C(=O)N2[C@@H]1C(=O)O,-4.5% (inactive)
5,CCCN(CCC)C(=O)Cc1c(-c2ccc(Cl)cc2)nc2ccc(Cl)cn12,10.8% (inactive)
6,Nc1ccccc1C(=O)O,-0.1% (inactive)
7,COc1cc(CC#N)cc(OC)c1OC,2.6% (inactive)
8,C[C@H]1CNCCc2ccc(Cl)cc21,-1.35% (inactive)
9,Nc1ccc(N)cc1,-2.35% (inactive)
10,CC(C)(C)NC[C@H](O)c1ccc(O)cc1Cl,13.2% (inactive)
11,Clc1ccccc1N1CCNCC1,4.1% (inactive)
12,CCN(CC)N(O)N=O,2.3% (inactive)
13,CCN(CC)Cc1nccn1-c1ccc([N+](=O)[O-])cc1C(=O)c1ccccc1Cl,-3% (inactive)
14,O=c1[nH]c2cc(Cl)ccc2n1C1CCNCC1,1.8% (inactive)
15,Oc1ccccc1-c1ccccc1,-2.35% (inactive)
16,O=C(N[C@H]1N=C(c2ccccc2F)c2cccc3c2N(CC3)C1=O)c1cc2ccccc2[nH]1,44.4% (inactive)
17,COP(=S)(OC)SCN1C(=O)c2ccccc2C1=O,-8.95% (inactive)
18,CC(C)NC(C)C,-0.3% (inactive)
19,CNC(C)[C@@H](O)c1ccc(O)cc1 (stereo not given in full),-4.1% (inactive)
20,CCCOC(=O)c1cncn1C(C)c1ccccc1 (stereo not given),-12.2% (inactive)

row,Structure (SMILES),viability decrease
1,C1CN(P2(N3CC3)=NP(N3CC3)(N3CC3)=NP(N3CC3)(N3CC3)=N2)CCO1 (stereo not given),8.1% (inactive)
2,N[C@@H](Cc1ccc(Oc2cc(I)c(O)c(I)c2)c(I)c1)C(=O)O,48.2% (inactive)
3,CC[N+]1(CC)CCC(OC(=O)C(O)(c2ccccc2)c2ccccc2)C1 (stereo not given),4.8% (inactive)
4,COc1ccc2c(C(=O)c3ccc(Cl)cc3)c(C)n(CC(=O)O)c2c1,13.7% (inactive)
5,S=C(SSC(=S)N1CCCCC1)N1CCCCC1,-2.9% (inactive)
6,C[N+](C)(C)CCOC(=O)C(O)(c1ccccc1)c1ccccc1,98.1% (active)
7,CNC(=O)NC(O)C(Cl)(Cl)Cl (stereo not given),-2.1% (inactive)
8,C[C@]12C[C@@H]3S[C@H]3C[C@@H]1CC[C@H]1[C@H]3CC[C@@H](O)[C@@]3(C)CC[C@@H]12,-16.6% (inactive)
9,O=C(O)c1ccc(=O)[nH]c1,3.2% (inactive)
10,C#CCOC(C(=O)OCCN(C)C)(c1ccccc1)c1ccccc1,-8.15% (inactive)
11,CC(=O)C1CCOC1=O (stereo not given),13.5% (inactive)
12,C[C@]12C=CC(=O)C=C1CC[C@@H]1[C@@H]2CC[C@@]2(C)[C@H]1CC[C@]2(C)O,38.6% (inactive)
13,CN1CCc2cc(Cl)c(O)cc2[C@H]2c3ccccc3CC[C@@H]21,16.1% (inactive)
14,C[C@]12CC[C@H]3[C@@H](CCC4=CC(=O)CC[C@@]43C)[C@@H]1CC[C@@H]2C(=O)O,3.5% (inactive)
15,O=C1OC(c2ccc(O)c(S(=O)(=O)O)c2)(c2ccc(O)c(S(=O)(=O)O)c2)c2c(Br)c(Br)c(Br)c(Br)c21,22.6% (inactive)
16,CN1CCC(O)(c2ccc(F)cc2)C(C(=O)c2ccc(F)cc2)C1 (stereo not given),-1.23% (inactive)
17,CC(=O)O[C@H]1C[C@H](O[C@H]2[C@@H](O)C[C@H](O[C@@H]3[C@@H](O)C[C@H](O[C@H]4CC[C@@]5(C)[C@H](CC[C@@H]6[C@H]5C[C@@H](O)[C@]5(C)[C@@H](C7=CC(=O)OC7)CC[C@]65O)C4)O[C@@H]3C)O[C@@H]2C)O[C@H](C)[C@H]1O[C@@H]1O[C@H](CO)[C@@H](O)[C@H](O)[C@@H]1O,73.3% (active)
18,CCc1ccc(C2CCNCC2)cc1,-2.8% (inactive)
19,C=CCOC(Cn1ccnc1)c1ccc(Cl)cc1Cl (stereo not given),-54.8% (inactive)
20,C1CCC(NC2CCCCC2)CC1,-4.15% (inactive)

# Test: inhibition of endothelial tube formation, primary screen, imaging, VEGF stimulated, CD31 staining, tube area, NPC library (AID 1117340)
# Conditions: VEGF-stimulated ADSC/ECFC co-culture, at 10 µM, active compounds read high
row,Structure (SMILES),tube area decrease
1,CC(C)(C)c1cc(O)ccc1O,50.3% (active)
2,CCN(CC)C(=O)N[C@@H]1C=C2c3cccc4[nH]cc(c34)C[C@@H]2N(C)C1,-8.2% (inactive)
3,COc1cccc(C(=O)CCN[C@@H](C)[C@H](O)c2ccccc2)c1,42% (active)
4,CC1(C)S[C@@H]2[C@H](N)C(=O)N2[C@@H]1C(=O)O,7.5% (inactive)
5,CCCN(CCC)C(=O)Cc1c(-c2ccc(Cl)cc2)nc2ccc(Cl)cn12,-7.3% (inactive)
6,Nc1ccccc1C(=O)O,-2.6% (inactive)
7,COc1cc(CC#N)cc(OC)c1OC,36.1% (inactive)
8,C[C@H]1CNCCc2ccc(Cl)cc21,-10.5% (inactive)
9,Nc1ccc(N)cc1,-29.4% (inactive)
10,CC(C)(C)NC[C@H](O)c1ccc(O)cc1Cl,-4.4% (inactive)
11,Clc1ccccc1N1CCNCC1,-12% (active)
12,CCN(CC)N(O)N=O,-3.9% (inactive)
13,CCN(CC)Cc1nccn1-c1ccc([N+](=O)[O-])cc1C(=O)c1ccccc1Cl,2.7% (inactive)
14,O=c1[nH]c2cc(Cl)ccc2n1C1CCNCC1,-3.4% (inactive)
15,Oc1ccccc1-c1ccccc1,-3.5% (inactive)
16,O=C(N[C@H]1N=C(c2ccccc2F)c2cccc3c2N(CC3)C1=O)c1cc2ccccc2[nH]1,8.5% (inactive)
17,COP(=S)(OC)SCN1C(=O)c2ccccc2C1=O,1.5% (inactive)
18,CC(C)NC(C)C,-6.3% (inactive)
19,CNC(C)[C@@H](O)c1ccc(O)cc1 (stereo not given in full),-8.3% (inactive)
20,CCCOC(=O)c1cncn1C(C)c1ccccc1 (stereo not given),-7.5% (inactive)

row,Structure (SMILES),tube area decrease
1,C1CN(P2(N3CC3)=NP(N3CC3)(N3CC3)=NP(N3CC3)(N3CC3)=N2)CCO1 (stereo not given),86.7% (active)
2,N[C@@H](Cc1ccc(Oc2cc(I)c(O)c(I)c2)c(I)c1)C(=O)O,34.7% (inactive)
3,CC[N+]1(CC)CCC(OC(=O)C(O)(c2ccccc2)c2ccccc2)C1 (stereo not given),1.2% (inactive)
4,COc1ccc2c(C(=O)c3ccc(Cl)cc3)c(C)n(CC(=O)O)c2c1,-18.1% (inactive)
5,S=C(SSC(=S)N1CCCCC1)N1CCCCC1,8.9% (inactive)
6,C[N+](C)(C)CCOC(=O)C(O)(c1ccccc1)c1ccccc1,-29.2% (inactive)
7,CNC(=O)NC(O)C(Cl)(Cl)Cl (stereo not given),-28.9% (inactive)
8,C[C@]12C[C@@H]3S[C@H]3C[C@@H]1CC[C@H]1[C@H]3CC[C@@H](O)[C@@]3(C)CC[C@@H]12,10.4% (inactive)
9,O=C(O)c1ccc(=O)[nH]c1,-2.4% (inactive)
10,C#CCOC(C(=O)OCCN(C)C)(c1ccccc1)c1ccccc1,36.7% (inactive)
11,CC(=O)C1CCOC1=O (stereo not given),-5% (inactive)
12,C[C@]12C=CC(=O)C=C1CC[C@@H]1[C@@H]2CC[C@@]2(C)[C@H]1CC[C@]2(C)O,31.2% (inactive)
13,CN1CCc2cc(Cl)c(O)cc2[C@H]2c3ccccc3CC[C@@H]21,24.1% (inactive)
14,C[C@]12CC[C@H]3[C@@H](CCC4=CC(=O)CC[C@@]43C)[C@@H]1CC[C@@H]2C(=O)O,8.1% (inactive)
15,O=C1OC(c2ccc(O)c(S(=O)(=O)O)c2)(c2ccc(O)c(S(=O)(=O)O)c2)c2c(Br)c(Br)c(Br)c(Br)c21,-6.3% (inactive)
16,CN1CCC(O)(c2ccc(F)cc2)C(C(=O)c2ccc(F)cc2)C1 (stereo not given),18% (inactive)
17,CC(=O)O[C@H]1C[C@H](O[C@H]2[C@@H](O)C[C@H](O[C@@H]3[C@@H](O)C[C@H](O[C@H]4CC[C@@]5(C)[C@H](CC[C@@H]6[C@H]5C[C@@H](O)[C@]5(C)[C@@H](C7=CC(=O)OC7)CC[C@]65O)C4)O[C@@H]3C)O[C@@H]2C)O[C@H](C)[C@H]1O[C@@H]1O[C@H](CO)[C@@H](O)[C@H](O)[C@@H]1O,108% (active)
18,CCc1ccc(C2CCNCC2)cc1,1.2% (inactive)
19,C=CCOC(Cn1ccnc1)c1ccc(Cl)cc1Cl (stereo not given),6.3% (inactive)
20,C1CCC(NC2CCCCC2)CC1,-1.6% (inactive)
